The nature of test [1]: reducers of endogenous Her2 protein level, primary screen, SKBR3 breast tumor cells, AlphaScreen, ATP viability (AID 461;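 active = Her2 level under about 52% in both replicate screens, with viability over 70% of control, limit read from the data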;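 for Her2 level: lower value means less Her2 protein in the cells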;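 for viability: percent of carrier control wells set as 100% viability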). As to conditions: 18-24 h, measured here: SKBR3 viability, ATP luminescence, at 10 µM. Background: In Alpha technology, singlet oxygen from a donor bead excites a nearby acceptor bead.
The target of test [2] is Receptor tyrosine-protein kinase erbB-2 (Homo sapiens) (UniProt P04626). Described as above. As to conditions: 18-24 h, at 10 µM, stronger effect = lower value.
The nature of test [3]: SK-BR-3 cell growth inhibitors, pilot screen, 24 h, human (AID 572;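 active = viability at or below 10% of carrier control in both of two separate runs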;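 note: compound exposure lasted between 18 and 24 h rather than exactly 24 h; 100% = carrier-treated control wells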). As to conditions: SK-BR-3 viability, CellTiter-Glo luminescence, at 10 µM, stronger effect = lower value. In general terms: In ATP-based viability assays light output follows the ATP content of the culture.
The nature of test [4]: HUVEC growth inhibition – cell-based, human, primary screen (AID 575;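 active = viability at or below 30% in both replicate assays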;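 note: 100% = median of untreated cell wells with 0.1% DMSO on each plate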). As to conditions: HUVEC proliferation, CellTiter-Glo luminescence, 72 h; at 10 µM; stronger effect = lower value.
Test [5] is described as follows: growth inhibitors of H69AR lung tumor, primary screen, human, duplicate replicates (AID 580;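 active = viability at or under a set limit in both replicates, limit being median viability minus 3 SD, cut at about 48% in these data, passing the limit was not always enough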;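 note: 100% = mean luminescence of untreated wells and 0% = no signal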). As to conditions: H69AR lung tumor cells viability, ATP luminescence, 72 h; at 10 µM; stronger effect = lower value.
Test [6] is described as follows: reversal of MRP1-mediated doxorubicin resistance, pilot screen, H69AR cells, doxorubicin co-treatment (AID 601;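 active = viability loss from added drug above about 55%, and viability with drug at most 40%, in both replicates, limit read from the data, passing the limit was not always enough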). As to conditions: CellTiter-Glo, 72 h, at 10 µM; for differential viability (reversal): stronger effect = higher value.
Test [7] can be described thus: 384-well plate pilot, post-Golgi transport modulator project, inhibition of yeast transport mutant growth (AID 636; in the data active = inhibition above about 31%). As to conditions: absorbance 615 nm, about 18 h, stronger effect = higher value.
Test [8] in a line: growth suppression of yeast trafficking mutant, preliminary HTS, modulators of trafficking downstream of Golgi apparatus project, 1536-format plate, OD 615 nm (AID 637; in the data active = inhibition above about 30%). As to conditions: yeast transport mutant growth, absorbance 615 nm, 18 h; stronger effect = higher value.
Test [9] in a line: OD615 S. cerevisiae growth inhibition, permissive medium, pilot counter-assay, permissive growth control for S. cerevisiae lifespan shortening project (AID 705;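 active = growth inhibition above 25% in both replicates, a cutoff set 3 SD above the mean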). As to conditions: OD615, 24 h, at 10 µM, stronger effect = higher value.
Test [10] is described as follows: Restrictive medium S. cerevisiae growth inhibition, OD615, pilot screen of yeast lifespan reduction project, restrictive growth control (AID 706;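 active = growth inhibition above a set limit, 3 SD over mean compound inhibition, in both replicates, cut at about 43% in these data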;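 note: modified DeaD lifespan yeast strain shifted to restrictive glucose medium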). As to conditions: OD615, 48 h, at 10 µM, stronger effect = higher value.
Test [11] can be described thus: viability gain of MRP-1-high H69AR cells under doxorubicin, pilot screen, MRP-1 activator project, CellTiter-Glo, duplicate (AID 807;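 active = viability increase at or above a cutoff of the median across tested compounds plus 3 SD, cut at about 8.5% in these data, passing the limit was not always enough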;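 note: compound pretreatment 18-22 h then 72 h combined with doxorubicin; 0% = doxorubicin alone and 100% = vehicle without doxorubicin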). As to conditions: H69AR viability with doxorubicin, CellTiter-Glo luminescence; at 10 µM; stronger effect = higher value.
Test [12] can be described thus: growth suppression of beta-catenin knockout HCT116, pilot screen, human colon tumor cells (AID 823;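 active = cell viability at or below a set limit in both duplicate runs, the limit being the all-compound median minus 4 SD, cut at about 23% in these data, passing the limit was not always enough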;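 note: 0% = wells killed by 20 µM Hyamine and 100% = untreated DMSO cell wells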). As to conditions: CellTiter-Glo, 60 h, at 10 µM, stronger effect = lower value.
Test [13] is described as follows: growth suppression of PTEN-deleted HCT116, pilot screen, cell-based, HCT116 clonal line, CellTiter-Glo (AID 824).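 Note: 0% = 20 µM Hyamine control and 100% = vehicle cell control.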 As to conditions: 60 h, at 10 µM, stronger effect = lower value.
Test [14] in a line: inhibitors of the yeast RAM network, pilot screen, dse1pr::URA3 reporter, 5-FOA selection (AID 869;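 active = inhibition over a set limit, the all-compound mean plus 3 SD, in both replicate runs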;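 note: 0% = DMSO wells with no growth and 100% = 10 µM 1-NA-PP1 with full growth; RAM network block rescues cells from 5-FOA so hits raise OD615 growth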). As to conditions: S. cerevisiae dse1pr::URA3 5-FOA growth, OD615, 2 d; at 10 µM; stronger effect = higher value; strain carries analog-sensitive mutant Cbk1 kinase.
Test [15] can be described thus: RAM signaling pathway blockade in yeast – S. cerevisiae, Pdr1DBD-CYC8 efflux-inhibited sensitized strain, primary screen (AID 1298;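 active = RAM network inhibition above 8.4% in each of two replicates, 3 SD over the compound average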;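 note: 0% = DMSO untreated cells without growth and 100% = 10 µM 1-NA-PP1 full growth; higher means more yeast growth rescued from 5-FOA killing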). As to conditions: S. cerevisiae cbk1-as DSE1-URA3 strain, 5-FOA growth OD615, 2 d; at 50 µM; stronger effect = higher value.
Where [16] appears, read: H69AR cells + 2 uM doxorubicin, measured here: viability with 2 uM doxorubicin, stronger effect = lower value.
The mark [17] stands for this setting: H69AR cells, compound alone cytotoxicity.

These results are taken from PubChem BioAssay.

Records with an inconclusive call do not appear. Activity calls are given as the source filed them.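 Rule for the calls, unless noted: active = viability at or below 27.92% in each of two runs, the all-compound median minus 4 SD; inconclusive = no clear call, values can overlap the other calls; inactive = the rest.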

Sequence of Receptor tyrosine-protein kinase erbB-2 (Homo sapiens) (P04626 whole entry, looked up): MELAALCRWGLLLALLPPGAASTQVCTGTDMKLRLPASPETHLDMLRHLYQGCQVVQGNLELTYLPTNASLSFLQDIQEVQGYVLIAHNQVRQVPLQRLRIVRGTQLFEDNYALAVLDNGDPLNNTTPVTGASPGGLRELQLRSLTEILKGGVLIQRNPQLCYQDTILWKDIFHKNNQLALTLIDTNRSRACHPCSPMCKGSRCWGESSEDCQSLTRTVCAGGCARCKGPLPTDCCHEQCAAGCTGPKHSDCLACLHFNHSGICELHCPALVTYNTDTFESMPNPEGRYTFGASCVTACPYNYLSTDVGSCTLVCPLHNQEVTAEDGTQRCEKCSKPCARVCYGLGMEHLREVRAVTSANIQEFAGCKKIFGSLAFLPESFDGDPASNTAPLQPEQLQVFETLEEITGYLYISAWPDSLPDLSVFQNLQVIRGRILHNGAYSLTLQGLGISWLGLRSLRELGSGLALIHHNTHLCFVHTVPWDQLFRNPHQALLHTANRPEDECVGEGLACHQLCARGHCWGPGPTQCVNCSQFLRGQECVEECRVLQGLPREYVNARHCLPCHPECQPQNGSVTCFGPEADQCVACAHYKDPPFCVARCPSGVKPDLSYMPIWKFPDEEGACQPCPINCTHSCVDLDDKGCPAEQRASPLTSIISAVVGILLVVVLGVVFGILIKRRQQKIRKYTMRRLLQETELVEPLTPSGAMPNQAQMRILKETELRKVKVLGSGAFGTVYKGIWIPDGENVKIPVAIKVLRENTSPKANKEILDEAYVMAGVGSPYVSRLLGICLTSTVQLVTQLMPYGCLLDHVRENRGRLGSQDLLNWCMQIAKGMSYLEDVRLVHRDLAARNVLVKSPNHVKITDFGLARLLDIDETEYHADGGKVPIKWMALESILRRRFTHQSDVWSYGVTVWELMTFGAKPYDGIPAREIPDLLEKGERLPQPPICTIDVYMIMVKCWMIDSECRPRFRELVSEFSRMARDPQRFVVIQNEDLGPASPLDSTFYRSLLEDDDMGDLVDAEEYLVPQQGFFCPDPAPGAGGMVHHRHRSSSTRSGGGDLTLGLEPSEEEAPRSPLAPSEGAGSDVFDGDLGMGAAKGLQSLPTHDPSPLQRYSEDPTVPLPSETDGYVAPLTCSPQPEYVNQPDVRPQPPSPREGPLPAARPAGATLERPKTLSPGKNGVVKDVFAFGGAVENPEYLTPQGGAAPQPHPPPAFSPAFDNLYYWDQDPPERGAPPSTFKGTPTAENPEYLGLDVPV

As to `CCOC(=O)C1=C(C)N(C)C(=O)NC1c1ccccc1OC` (centres undefined), the viability in test [1] was 97%; in test [3] it was 97% (inactive); in [4], 88.2% (inactive); in test [5], 175% (inactive); in test [6] (setting [16]), 110%; in test [6] (setting [17]) it was 175%. Besides, the results for the viability in test [12] and in test [13] were 97.9% (inactive) and 93.4% (inactive), respectively. Besides, in test [2], the Her2 level is 88% (inactive). Also, the differential viability (reversal) in test [6] (H69AR cells + 2 uM doxorubicin) is 64.2% (inactive). The inhibition was -8.24% (inactive) in test [7], 2.46% (inactive) in test [8] and 0.97% (inactive) in test [14]. Besides, the growth inhibition in test [9] is -4.28% (inactive); in [10], -3.44% (inactive). Moreover, the viability increase in [11] was 0.16% (inactive). Moreover, the RAM network inhibition in test [15] was 2.01% (inactive).

Take `CCOCCOc1nc2c(c(=O)n(C)c(=O)n2C)n1Cc1ccc(C)cc1`: the viability was 83% in test [1]; 83% (inactive) in test [3]; 94.5% (inactive) in test [4]; 90.8% (inactive) in test [5]; 95.4% in test [6] (setting [16]); 90.8% in test [6] (setting [17]). In addition, the viability was 82.3% (inactive) in test [12] and 79% (inactive) in test [13]. The Her2 level in test [2] was 113% (inactive). In addition, the differential viability (reversal) in test [6] (H69AR cells + 2 uM doxorubicin) is -4.61% (inactive). Also, the inhibition in [7] is 0.27% (inactive); in [8] it was 4.33% (inactive); in [14], 2.64% (inactive). Moreover, the growth inhibition in test [9] was 3.97% (inactive); in [10], -4.73% (inactive). In [11], the viability increase is 0.37% (inactive). Further, in [15], the RAM network inhibition is 2.08% (inactive).

In the case of `O=C(Cn1nc(Cc2cccnc2)c2ccccc2c1=O)NCC1CCCO1` (centres undefined), the viability in [1] is 122%; in [3], 122% (inactive); in test [4] it was 99.2% (inactive); in [5] it was 92.2% (inactive); in [6] (setting [16]), 95.4%; in [6] (setting [17]), 92.2%. In addition, the viability in test [12] is 105% (inactive); in test [13], 99.1% (inactive). Moreover, the Her2 level in [2] is 111% (inactive). Moreover, the differential viability (reversal) in test [6] (H69AR cells + 2 uM doxorubicin) is -3.21% (inactive). The inhibition is -3.33% (inactive) in [7], 3.5% (inactive) in test [8] and 1.01% (inactive) in [14]. For the same compound, the growth inhibition was -1.69% (inactive) in test [9] and 6.33% (inactive) in test [10]. In addition, the viability increase in test [11] is -1.12% (inactive). Moreover, the RAM network inhibition in [15] was 5.65% (inactive).

Consider `O=C(Nc1ccccc1)C1=C(O)CC(c2ccoc2)CC1=Nc1ccccc1` (centres undefined), for which the viability in [1] was 93%; in [3] it was 93% (inactive); in [4] it was 96.8% (inactive); in test [5], 73% (inactive); in test [6] (setting [16]), 79.7%; in [6] (setting [17]), 73%. Besides, the viability was 69.6% (inactive) in test [12] and 70.3% (inactive) in test [13]. Further, in [2], the Her2 level is 91% (inactive). Besides, the differential viability (reversal) in test [6] (H69AR cells + 2 uM doxorubicin) is -6.7% (inactive). In addition, the values for the inhibition in test [7], in test [8] and in test [14] were 71.4% (active), 4.59% (inactive) and 1.05% (inactive), respectively. Further, the growth inhibition in test [9] is -11.2% (inactive); in test [10], -4.9% (inactive). The viability increase in test [11] was -4.69% (inactive). Besides, the RAM network inhibition in test [15] is 2.05% (inactive).

`COc1ccc(CNC(=O)c2ccc(CN3CCOCC3)cc2)cc1`: the viability was 116% in test [1]; 116% (inactive) in [3]; 99.8% (inactive) in test [4]; 92.1% (inactive) in [5]; 79.6% in [6] (setting [16]); 92.1% in [6] (setting [17]). Further, the viability in [12] is 96.4% (inactive); in test [13] it was 105% (inactive). The Her2 level in test [2] was 93.5% (inactive). Besides, the differential viability (reversal) in test [6] (H69AR cells + 2 uM doxorubicin) was 12.5% (inactive). The figures for the inhibition in [7], in test [8] and in test [14] were -4% (inactive), 4.52% (inactive) and 1.33% (inactive), respectively. Besides, the growth inhibition in [9] is -8.78% (inactive); in test [10], -16.6% (inactive). Further, in test [11], the viability increase is -0.28% (inactive). Moreover, in test [15], the RAM network inhibition is 0.16% (inactive).

For `CCn1cc(C(=O)N2CCOCC2)c(=O)c2cc(S(=O)(=O)N(C)C3CCCCC3)ccc21`, the viability was 84% in test [1]; 84% (inactive) in test [3]; 108% (inactive) in [4]; 106% (inactive) in [5]; 86.7% in test [6] (setting [16]); 106% in [6] (setting [17]). The figures for the viability in [12] and in test [13] were 100% (inactive) and 95.8% (inactive), respectively. In addition, in [2], the Her2 level was 89% (inactive). For the same compound, the differential viability (reversal) in test [6] (H69AR cells + 2 uM doxorubicin) is 19.7% (inactive). For the same compound, the results for the inhibition in [7], in [8] and in test [14] were 0.26% (inactive), 0.5% (inactive) and 0.85% (inactive), respectively. Moreover, the growth inhibition was -13.6% (inactive) in test [9] and -19.3% (inactive) in [10]. For the same compound, the viability increase in test [11] is -1.73% (inactive). Further, the RAM network inhibition in test [15] is 2.09% (inactive).

As to `CCCN(CCC)C(=O)c1c(C)[nH]c(C(=O)OCC)c1C`, the viability was 98% in [1]; 98% (inactive) in [3]; 106% (inactive) in test [4]; 81.4% (inactive) in test [5]; 93.8% in [6] (setting [16]); 81.4% in test [6] (setting [17]). Also, the viability in [12] was 92.9% (inactive); in test [13], 86.7% (inactive). Also, the Her2 level in [2] was 110% (inactive). The differential viability (reversal) in test [6] (H69AR cells + 2 uM doxorubicin) is -12.4% (inactive). Moreover, the inhibition in test [7] was -0.38% (inactive); in test [8], -2.33% (inactive); in [14] it was 2.12% (inactive). In addition, the growth inhibition in [9] was 4.14% (inactive); in test [10] it was -3.27% (inactive). The viability increase in test [11] is -3.62% (inactive). The RAM network inhibition in [15] is 1.44% (inactive).

Broadly, the viability is a read-out of living cells in per cent, often relative to untreated cells. As usually defined, the inhibition is the relative decrease from the control value, in per cent.
